Marburg entry = qHTS for Inhibitors of binding or entry into cells for Marburg Virus; Marburg virus pseudotype entry/binding inhibition, cell-based; Potency, µM (highest dose often 49.2 µM), for inactives: at the highest dose activity change, negative = inhibition, most hits filed as inhibitors; 18,000 compounds, 6.5% hits; AID 720532, 2013
Lassa entry = qHTS for Inhibitors of binding or entry into cells for Lassa Virus; Lassa virus pseudotyped entry inhibition, cell-based qHTS; 18,000 compounds, 4.1% hits; AID 720533, 2013; Potency, µM (titrated, usually from 49.2 µM), for the others: at the highest dose activity change, negative = inhibition, most hits filed as inhibitors
Active calls of the source: *; ! = not confirmed by another sample; [ ] = another dose, or the depositor's remark. Shown are actives, neighbours in structure and some others; about 7.1% of the full set was active somewhere. Calls come from the whole dose curve; tested in HEK293 cells. % is set by controls: 0 for no effect and ±100 for the full control effect; potency is the fitted concentration of half-maximal effect.

How did CCN(CC)CCO[C@H]1CC[C@@]2(C)C(=CC[C@@H]3[C@H]2CC[C@]2(C)C(=O)CC[C@H]32)C1 do in these assays?
Marburg entry: 13µM*; Lassa entry: -23%

How did CCCCc1ccc2nc(NC(=O)OC)[nH]c2c1 do in these assays?
Marburg entry: -16%[17.8 µM]; Lassa entry: -3%[17.8 µM]

Results for Cc1nc(CC(=O)NCC2Cc3cc(F)cc(-c4ccc(F)c(C)c4)c3O2)cs1 (configuration not stated) ?
Marburg entry: inconclusive; Lassa entry: -30%

Results for CCN1C(=NCc2ccc(OC)cc2)NC(c2cccc(C(F)(F)F)c2)C(C(=O)OC)=C1C (configuration not stated) ?
Marburg entry: 13%[8.59 µM]; Lassa entry: 4%[8.59 µM]

How did COc1cc2c(Nc3ccc(Br)cc3F)ncnc2cc1OCC1CCN(C)CC1 do in these assays?
Marburg entry: 7.1µM*; Lassa entry: 22µM*

What do the screens show for `Cc1cc(C(=O)NCC2CCC3(CCN(Cc4ccc(-c5ccccc5)cc4)CC3)O2)n(C)n1` (configuration not stated)?
Marburg entry: inconclusive; Lassa entry: -12%

What do the screens show for `CN1C2CC(OC(=O)C(CO)c3ccccc3)CC1C(O)C2` (configuration not stated)?
Marburg entry: 8%; Lassa entry: 9%

What do the screens show for `C=CCOC(=O)C(C(C)=O)[C@@H](NC(=O)OC)c1cccc(C(F)(F)F)c1` (some centres not stated)?
Marburg entry: 4%[8.59 µM]; Lassa entry: 1%[8.59 µM]

Results for CCOC(=O)[C@@]1([C@@H](NC(=O)OC)c2ccccc2)CCCC1=O ?
Marburg entry: 12%[8.59 µM]; Lassa entry: -2%[8.59 µM]

What do the screens show for `CC(C)NC(=O)[C@@H]1C[C@@H](Sc2nc3ccccc3[nH]2)CN1C1Cc2ccccc2C1`?
Marburg entry: -10%; Lassa entry: inconclusive

What do the screens show for `COC(=O)[C@H](NC(=O)c1cc(-c2ccccc2)nc2ccccc12)c1ccccc1`?
Marburg entry: 12%; Lassa entry: inconclusive

What do the screens show for `O=S1(=O)[C@H]2C[C@H]3O[C@]2(CN1Cc1ccc(C(F)(F)F)cc1)[C@@H]1O[C@@H]13`?
Marburg entry: 4%; Lassa entry: 52%

How did C#CCCCON=C1C[C@@H](O)[C@@H](O)[C@@H]2[C@H]3C(=O)N(C(C)(C)C)C(=O)[C@@H]3CC[C@H]12 do in these assays?
Marburg entry: 12%[8.59 µM]; Lassa entry: 4%[8.59 µM]

What do the screens show for `C#CCN1C(=O)CC[C@@]23C1=NC(C(=O)OC)=C(C(=O)OC)[C@@H]2N(C)c1ccccc13`?
Marburg entry: -10%[8.59 µM]; Lassa entry: 1%[8.59 µM]

How did COc1cccc(-n2ncc3c(NN=Cc4ccc(C(=O)NCCN(C)C)cc4)ncnc32)c1 do in these assays?
Marburg entry: 10µM*; Lassa entry: 11%

What do the screens show for `CC(C)(C)N1C(=O)[C@@H]2[C@H]3[C@H](O)[C@H](O)CC(=NOCc4ccccc4)[C@H]3CC[C@H]2C1=O`?
Marburg entry: -9%[8.59 µM]; Lassa entry: -3%[8.59 µM]

What do the screens show for `C[C@H]1CCCC(=O)N[C@@H](c2ccccc2)[C@@H](C)CCCC(=O)N[C@@H]1c1ccccc1`?
Marburg entry: 29%[8.59 µM]; Lassa entry: 17%[8.59 µM]

What do the screens show for `COc1cccc2c1[C@H](C=Cc1ccccc1)[C@@H]([C@H](O)CN=[N+]=[N-])OC2`?
Marburg entry: -5%[8.59 µM]; Lassa entry: -18%[8.59 µM]

How did COC(=O)C1=C(C)N(Cc2ccccc2)C(=NCC(C)C)NC1c1ccc(Br)cc1 (configuration not stated) do in these assays?
Marburg entry: 5%[8.59 µM]; Lassa entry: -1%[8.59 µM]

How did CC(=O)OC[C@H]1O[C@H](CC=NO[C@@H](C)c2cn([C@H](CO)Cc3ccccc3)nn2)C=C[C@@H]1OC(C)=O do in these assays?
Marburg entry: 34%[8.59 µM]

Results for Fc1ccc([C@H]2CCNCC2COc2ccc3c(c2)OCO3)cc1 (some centres not stated) ?
Marburg entry: 10µM*; Lassa entry: -14%

How did COc1c(O)c2c(=O)cc(OC)c3c4c(OC)cc(=O)c5c(O)c(OC)c(C[C@@H](C)OC(=O)c6ccccc6)c(c(c1C[C@@H](C)OC(=O)Oc1ccc(O)cc1)c23)c54 do in these assays?
Marburg entry: inconclusive; Lassa entry: 32µM*

Results for O=C(c1cccs1)N1C[C@H](n2cc(C3CC3)nn2)[C@H](O)C[C@@H]1c1ccc(Cl)cc1 ?
Marburg entry: -17%; Lassa entry: 12%

How did CC(=O)Oc1ccccc1C(=O)O do in these assays?
Marburg entry: 12%; Lassa entry: -3%

Results for S=c1nc[nH]c2nc[nH]c12 ?
Marburg entry: 13µM*; Lassa entry: 14µM*

Results for O=C(OC1Cc2c(O)cc(O)cc2OC1c1cc(O)c(O)c(O)c1)c1cc(O)c(O)c(O)c1 (configuration not stated) ?
Marburg entry: 8.9µM*; Lassa entry: -1%

Results for CC(COc1ccccc1)N(CCCl)Cc1ccccc1 (configuration not stated) ?
Marburg entry: 0%; Lassa entry: 28µM*!

Results for CC=C(C)C(=O)O[C@H]1C(C)=C2[C@@H]3OC(=O)[C@@](C)(O)[C@@]3(O)[C@@H](OC(=O)CCC)C[C@](C)(OC(C)=O)[C@@H]2[C@@H]1OC(=O)CCCCCCC ?
Marburg entry: 40µM*; Lassa entry: 40µM*

Results for COCc1cc2cc3c(cc2c2c(C(=O)OC)c(C(=O)OC)c(C(=O)OC(C)(C)C)n12)OCO3 ?
Marburg entry: -27%[8.59 µM]

Results for COc1ccc2cc(CNCc3ccccc3C(F)(F)F)c(N3CCCC(CO)C3)nc2c1 (configuration not stated) ?
Marburg entry: 1%; Lassa entry: -25%

What do the screens show for `O=C(c1ccc(C(F)(F)F)cc1)N1CCC(=O)N([C@H](COCc2ccc(Cl)cc2)Cc2ccccc2)CC1`?
Marburg entry: inconclusive; Lassa entry: 28µM*

What do the screens show for `CC(CCN1CCCc2nc(C)c(C)cc21)=NO[C@@H](C)CN1CCCCc2nc(C)c(C)cc21`?
Marburg entry: -28%[8.59 µM]; Lassa entry: 4%[8.59 µM]

What do the screens show for `CC#CCN1C(=O)N(C)C(c2ccccc2)C(C(=O)OC)=C1C` (configuration not stated)?
Marburg entry: -4%[8.59 µM]; Lassa entry: 10%[8.59 µM]

How did C=C1C2CC[C@@]3(C)C(c4ccoc4)OC(=O)C[C@@]13OC1CC(OC(C)=O)C(C)(C)C(CC(=O)OC)[C@@]12C (some centres not stated) do in these assays?
Marburg entry: 13µM*; Lassa entry: inconclusive

How did Cn1cc(C2=C(c3cn(CCCSC(=N)N)c4ccccc34)C(=O)NC2=O)c2ccccc21 do in these assays?
Marburg entry: 16µM*; Lassa entry: 18µM*

How did COC(=O)[C@H]1[C@H](C)[C@@]2(O)c3ccccc3N(C)[C@@]1(C)[C@H]2O do in these assays?
Marburg entry: -25%[8.59 µM]; Lassa entry: -14%[8.59 µM]

What do the screens show for `CCc1cc2c(nc1CC)CCN(CCC(C)=NOC[C@H]1O[C@H](c3ccccc3)C=C[C@H]1Oc1ccc(OC)cc1)C2`?
Marburg entry: -25%[8.59 µM]; Lassa entry: 2%[8.59 µM]

What do the screens show for `C=C(C)[C@H]1O[C@H]2CC[C@@]3(C)[C@@](O)(CC[C@H]4[C@@H]5OC(C)(C)[C@H]6C[C@@H]7C(=C)Cc8c(Cl)cc9[nH]c(c5c9c8[C@@]76O)[C@@]43C)[C@]23O[C@@H]3[C@H]1O`?
Marburg entry: inconclusive; Lassa entry: 25µM*

Results for CCc1cc2c(nc1CC)CCN(CCC(C)=NO[C@@H](C)CN1CCCc3nc(C)c(C)cc31)C2 ?
Marburg entry: -24%[8.59 µM]; Lassa entry: -10%[8.59 µM]

How did Nc1ccn([C@@H]2O[C@H](CO)[C@@H](OP(=O)(O)O)[C@H]2O)c(=O)n1 do in these assays?
Marburg entry: 3%; Lassa entry: 6%

How did C[C@H]1CN(CCc2ccccc2)C(=O)[C@H]1CC(=O)Nc1ccc(Br)cc1 do in these assays?
Marburg entry: -8%
